Hit rate of the full screen: of about 1,000 compounds, about 360 (36%) were called active.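 How the source made its calls: active means Fitted curve of melting temperature shift crosses the 1.0 threshold at or below the sample's highest valid tested concentration; inconclusive means Flat fit with activity 30 to 70, or invalid fit; inactive means Opposite direction, flat within 30, or no crossing.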 Only a sample is shown.
Molecular target: Fibroblast growth factor 22 (Homo sapiens) (UniProt Q9HCT0)
Experiment: FGF22 ligand-induced thermal stabilization – biophysical, thermal shift, cherry-pick, FGF22 synaptogenesis inhibitor project, dose response (AID 687022); further: reference of the scale not given here
Settings: recombinant FGF22 thermal shift, SYPRO orange melting; series mostly up to 38 µM

Sequence of Fibroblast growth factor 22 (Homo sapiens) (Q9HCT0 whole entry, looked up): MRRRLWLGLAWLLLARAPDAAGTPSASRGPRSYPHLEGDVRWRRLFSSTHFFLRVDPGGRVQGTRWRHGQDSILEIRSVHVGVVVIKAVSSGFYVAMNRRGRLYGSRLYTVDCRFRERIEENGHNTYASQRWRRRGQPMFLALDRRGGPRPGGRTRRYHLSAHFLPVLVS

| Structure (SMILES) | Tm shift activity |
| --- | --- |
| Cc1[nH]c(=O)[nH]c(=O)c1S(=O)(=O)Nc1cccc([N+](=O)[O-])c1C | inactive |
| CCCNC(=O)N1CC(=O)N2[C@H](C1)[C@@H](c1ccc(-c3cccc(C)c3)cc1)[C@@H]2CO | inactive |
| O=c1cc[nH]c2ccc(Cl)cc12 | inactive |
| CC(=O)c1cccc(NC(=O)C2CCCN2S(=O)(=O)c2cccs2)c1 (stereo not drawn) | inactive |
| COc1ccc(CCC(C)NC(=O)Cc2ccc(OC)c(OC)c2)c(OC)c1 (stereo not drawn) | inactive |
| CCCN(C)C[C@H]1Oc2cc(-c3ccncc3)ccc2S(=O)(=O)N([C@H](C)CO)C[C@H]1C | inactive |
| O=C1C2C(C(=O)N1CCc1ccccc1)C1C=CC2C12CC2 (stereo not drawn) | inactive |
| CCOC(=O)C1CCC(CNCc2ccccc2C)CC1 (stereo not drawn) | inactive |
| N#CCSc1n[nH]c2nc3c(c(=O)n12)C1(CCCCC1)Cc1ccccc1-3 | inactive |
| COc1cc(C(=O)NC(=S)Nc2ccccc2[N+](=O)[O-])cc(OC)c1OC | inactive |
| C/C(=N\NC(=O)CNC(=O)c1ccncc1)c1ccc(C)cc1 | inactive |
| CN(CC(=O)Nc1ccccc1Cl)C(=O)COC(=O)c1nc(Cl)ccc1Cl | inactive |
| CCn1c(O)c(C=NCc2ccccc2)sc1=S | inactive |
| C[C@@H]1CN([C@H](C)CO)C(=O)Cc2cc(NS(C)(=O)=O)ccc2O[C@@H]1CN(C)Cc1ccc(C(=O)O)cc1 | inactive |
| CC(C)CC#Cc1cnc2c(c1)C(=O)N([C@@H](C)CO)C[C@H](C)[C@@H](CN(C)Cc1ccccn1)O2 | inactive |
| O=C(CCc1ccc(S(=O)(=O)N2CCOCC2)cc1)Nc1ccccc1F | inactive |
| C/C=C/c1ccc([C@@H]2[C@H](C#N)N(C(=O)CN3CCOCC3)[C@H]2CO)cc1 | inactive |
| COc1cc(CCC(=O)OCC(=O)Nc2ccc(C)cc2Br)cc(OC)c1OC | inactive |
| CN1CCN(C(=O)C[C@@H]2CC[C@H]3[C@@H](COC[C@H](O)CN3CC3CCCCC3)O2)CC1 | inactive |
| C[C@H]1CN([C@@H](C)CO)S(=O)(=O)c2ccc(/C=C/c3ccccc3)cc2O[C@@H]1CN(C)Cc1ccc(C(=O)O)cc1 | inactive |

| Structure (SMILES) | Tm shift activity |
| --- | --- |
| CCCC#Cc1ccc2c(c1)O[C@H](CN(C)C(C)=O)[C@@H](C)CN([C@@H](C)CO)S2(=O)=O | inactive |
| C[C@H]1CN([C@@H](C)CO)S(=O)(=O)c2ccc(C#Cc3ccncc3)cc2O[C@H]1CN(C)C(=O)Nc1ccc2c(c1)OCO2 | inactive |
| COc1cc(C2C(C#N)=C(N)Oc3n[nH]c(-c4cccnc4)c32)cc(Br)c1O (stereo not drawn) | inactive |
| C[C@@H]1CN([C@@H](C)CO)C(=O)CCCn2nncc2CO[C@H]1CN(C)Cc1ccccc1C(=O)O | inactive |
| CCN1C(=O)c2cccc3c(S(=O)(=O)Nc4ccc(O)c(C(=O)O)c4)ccc1c23 | 0.895% [at 5 µM] (inactive) |
| O=C(COc1ccc(S(=O)(=O)Nc2ccccc2)cc1)NCc1ccncc1 | inactive |
| CN(C)CCN1C(=O)C2C3C=CC(C3)C2C1=O (stereo not drawn) | inactive |
| COCC(=O)N(C)C[C@H]1Oc2cc(C#Cc3ccccc3)ccc2S(=O)(=O)N([C@H](C)CO)C[C@H]1C | inactive |
| O=C(NCC[C@@H]1CC[C@@H](NC(=O)C2CCOCC2)[C@H](CO)O1)Nc1ccc(Cl)cc1 | inactive |
| CC(C)NC(=O)Nc1ccc2c(c1)C(=O)N([C@H](C)CO)C[C@H](C)[C@H](CN(C)C(=O)Nc1cccc3ccccc13)O2 | inactive |
| O=C(O)C1CSC2(CCN(Cc3ccccc3)CC2)N1 (stereo not drawn) | inactive |
| Fc1ccccc1Nc1n[nH]c(=S)s1 | inactive |
| COc1cc(/C=N/NC(=O)c2ccncc2)ccc1OCC(=O)Nc1cccc([N+](=O)[O-])c1 | inactive |
| O=C(N/N=C/c1cccc(O)c1)c1cc(-c2ccc3c(c2)OCO3)n[nH]1 | inactive |
| CC(=O)N(C)C[C@@H]1Oc2ncc(C#CC(C)(C)O)cc2C(=O)N([C@@H](C)CO)C[C@H]1C | inactive |
| Cc1nc2cc(C(=O)NCc3ccc4c(c3)OCO4)ccc2n1-c1ccc(Br)cc1 | inactive |
| O=[N+]([O-])c1ccc2oc(/C=C/c3ccc(O)cc3)nc2c1 | inactive |
| C[C@@H]1CN([C@@H](C)CO)C(=O)c2cc(NS(C)(=O)=O)ccc2O[C@@H]1CN(C)Cc1ccc2c(c1)OCO2 | inactive |
| C[C@H](CO)N1C[C@H](C)[C@H](CN(C)C(=O)CC2CC2)Oc2ncc(C#CC3(O)CCCC3)cc2C1=O | inactive |
| O=C(NC[C@@H]1[C@H](c2ccccc2)[C@H](CO)N1C(=O)Cc1cccnc1)C1CC1 | inactive |

| Structure (SMILES) | Tm shift activity |
| --- | --- |
| CCc1cccc(NS(=O)(=O)c2ccc3c(c2)NC(=O)CC(=O)N3)c1 | inactive |
| CCC(=O)N1CC2(C1)[C@H](c1ccc(-c3cccc(C)c3)cc1)[C@@H](CO)N2S(C)(=O)=O | inactive |
| O=C(C1CCOCC1)N1C[C@@H]2[C@H](c3ccccc31)[C@@H](CO)N2Cc1ccccc1 | inactive |
| CC(OC(=O)c1ccccc1)C(=O)NCCC1=CCCCC1 (stereo not drawn) | inactive |
| O=C(COc1cccc(Cl)c1)NCC(c1cccs1)N1CCOCC1 (stereo not drawn) | inactive |
| Cc1cccc(NC(=O)COc2coc(CN3CCc4ccccc4C3)cc2=O)c1 | inactive |
| c1ccc(NCc2ccccn2)cc1 | inactive |
| CN1CCN(C(=O)C[C@H]2C=C[C@@H](NC(=O)c3ccc4c(c3)OCO4)[C@H](CO)O2)CC1 | inactive |
| CN(C)S(=O)(=O)n1cnc([C@@H]2[C@@H]3C(=O)OC[C@@H]3C[C@]23N=CN(Cc2ccccc2)C3=O)c1 | inactive |
| CCc1ccc(NC(=O)c2ccc(-n3cncn3)c([N+](=O)[O-])c2)cc1 | inactive |
| O=[N+]([O-])c1ccc2nc(-c3ccc(Cl)cc3)[nH]c2c1 | inactive |
| Cc1nc2ccc(NC(=O)c3cc([N+](=O)[O-])cc([N+](=O)[O-])c3Cl)cc2s1 | inactive |
| COc1cc([N+](=O)[O-])ccc1NC(=O)CN1CCCC1 | inactive |
| O=C(Nc1cccc2ccccc12)c1cccc([N+](=O)[O-])c1 | inactive |
| CN=C1NN=C(c2cc(C)n(-c3c(C)n(C)n(-c4ccccc4)c3=O)c2C)CS1 | inactive |
| Cc1ccc(-c2c[n+](CC(=O)Nc3ccc(C)cc3C)c3n2CCC3)cc1 | inactive |
| COC(=O)Cc1n[nH]c(=O)c2ccccc12 | inactive |
| Cn1cccc1/C=N/NC(=O)Cc1cccc2ccccc12 | inactive |
